# Bioassay records as filed in PubChem.
# Cycloheximide cs: counter-screen for Shiga toxin inhibitors: cycloheximide protein synthesis inhibition | max response, % | actives 12% (n = 300,000) | AID 2314 | cell reporter, cycloheximide protein synthesis inhibition counterscreen; in the data active = max response mostly above about 13%, no sharp cut-off; inactive = mostly below about 14%; also: read at 38.3 µM for the half of the compounds with a filed dose; 0% is about no effect
# LmPK inhibitor: inhibitors of Leishmania mexicana pyruvate kinase | Q27686 | purified LmPK, Kinase-Glo ATP luminescence, 1 h | Potency, µM (top dose mostly 57.5 µM), inactives show at the top dose activity change, negative = inhibition, most hits filed as inhibitors | actives 0.37% (n = 290,000); also: potency is read from the fitted curve at half-maximal effect; % is scaled to controls: 0 for no effect and ±100 for the full control effect
#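 0.1 nM LmPK, 0.5 mM PEP, 0.1 mM ADP; 50 mM imidazole pH 7.2, 7 mM MgCl2, 50 mM KCl; 1 h RT. Kinase-Glo luminescence readout, normalized to no-enzyme (full inhibition) and uninhibited wells.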
# FBPA Giardia inh: blocks Giardia fructose-bisphosphate aldolase activity; A8B2U2; purified Giardia FBPA; Potency, µM (series often up to 59.6 µM), without a hit: at the top dose activity, negative = inhibition, usual class: inhibitors; actives 0.71% (n = 290,000); also: potency is read from the fitted curve at half-maximal effect; % is scaled to controls: 0 for no effect and ±100 for the full control effect; nearly all actives have a fitted effect of over 55% in size
# Target sequence (A8B2U2 whole entry, looked up): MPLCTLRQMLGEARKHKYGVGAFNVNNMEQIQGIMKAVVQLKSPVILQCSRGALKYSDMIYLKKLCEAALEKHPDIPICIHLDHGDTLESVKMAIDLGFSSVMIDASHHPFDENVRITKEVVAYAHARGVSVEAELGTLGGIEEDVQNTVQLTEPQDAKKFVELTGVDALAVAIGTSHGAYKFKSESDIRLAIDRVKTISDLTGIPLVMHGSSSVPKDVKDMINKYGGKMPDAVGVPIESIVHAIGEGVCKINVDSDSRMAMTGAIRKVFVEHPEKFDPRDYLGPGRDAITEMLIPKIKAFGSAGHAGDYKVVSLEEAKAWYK
#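 Giardia FBPA (40 nM reagent) was preincubated 10 min at RT with compound (up to 57.5 uM final), then substrate plus GAPDH/TPI/NAD/arsenate coupling system with diaphorase/resazurin was added; resorufin fluorescence (525/598 nm) was read after 20 min.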
# Tb PYK inh: inhibitors of Trypanosoma brucei pyruvate kinase. Q57TT1. TbPYK enzyme, Kinase-Glo Plus ATP luminescence, 45 min. Potency, µM (top dose mostly 76.8 µM), without a hit: at the highest dose activity, negative = inhibition, usual class: inhibitors. actives 0.12% (n = 410,000); also: potency is read from the fitted curve at half-maximal effect; % is scaled to controls: 0 for no effect and ±100 for the full control effect; nearly all actives have a fitted effect of over 50% in size
#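 T. brucei PYK with substrate was exposed to pin-transferred compounds across a concentration series, then started with 130 uM ADP (final). After 45 min at room temperature, Kinase-Glo Plus luminescence was read, normalized and curve-fitted.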
# Shiga inhibitor: blocks Shiga toxin action in Vero cells; Vero cells, Shiga toxin protein synthesis inhibition reporter; inhibition, % at 38.7 µM; actives 9.2% (n = 290,000); AID 2315; in the data active = inhibition mostly above about 28%, no sharp cut-off; inactive = mostly below about 43%; also: 0% is about no effect
# RE007 growth inh: less growth of the S. pombe RE007 Vpr strain | S. pombe RE007 Vpr strain, BacTiter-Glo ATP luminescence, 24 h | Potency, µM (series often up to 92.2 µM), inactives show at the highest dose activity change, negative = less growth, usual class: inhibitors | actives 0.21% (n = 360,000); active = well fitted falling curve with a large enough effect; inconclusive = small, poorly fitted or top-dose-only effect; inactive = no such curve, though single readings can be large or run the other way; also: potency is read from the fitted curve at half-maximal effect; % is scaled to controls: 0 for no effect and ±100 for the full control effect; nearly all actives have a fitted effect of over 50% in size
#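 Fission yeast RE007 carrying one integrated HIV-1 vpr copy, seeded at OD 0.01 in PMG+AL medium with 23 nL pinned compound. Grown 24 h at 30 degrees; viability read by BacTiter-Glo luminescence after 5 min.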
# * marks the source's active call; other numbers are inactive results; u = inconclusive; x = no result given; [ ] = another dose, or the depositor's remark. This is one part of a sample in which hits are shown more often than they occur. Unless noted, calls follow the shape of the dose curve; as a rule, active = well fitted curve in the direction sought with a large enough effect; inconclusive = small, poorly fitted or top-dose-only effect, or another doubt; inactive = no such curve, though single readings can be large; an effect the other way counts as inactive or inconclusive.
SMILES,Cycloheximide cs,LmPK inhibitor,FBPA Giardia inh,Tb PYK inh,Shiga inhibitor,RE007 growth inh
O=c1[nH]c(N/N=C/c2ccc(O)cc2)nc2ccccc12,35.9*,-16.4%,-3.3%,-10.3%,64.5*,14.1%
COc1ccc(CNC(=O)c2ccc3c(c2)N(Cc2cc(C)ccc2C)C(=O)CS3)cc1,x,x,x,1.7%,x,x
Cc1[nH]c(=O)[nH]c(=O)c1S(=O)(=O)Nc1cccc([N+](=O)[O-])c1C,-1.3,0.2%,-7.3%,0.8%,-11.2,12.2%
Cc1nnc(NC(=O)CSc2cn(Cc3ccccc3)c3ccccc23)s1,-4.4,8.4%,1.6%,-13.9%,-23.5,8.4%
COC(=O)c1ccc(C(NC(=O)OCc2ccccc2)/C(=C/[C@@H](C)C(=O)Nc2ccc(OC)cc2)c2cccnc2)cc1 (some centres not stated),x,x,-2.9%,x,x,x
O=C(Nc1ncc2c(n1)-c1ccccc1CC2)c1cccs1,27.8*,-3.5%,-28.8%,-3.1%,63.7,-1.6%
Cc1ccc(/C=N/NC(=O)Nc2ccccc2)o1,53.8*,-6.6%,-3.8%,-5.9%,99.9*,22.4%
CCS(=O)(=O)c1ccc2oc(Nc3ccccc3Br)nc2c1,35.0*,15.8µM*,14.7%,1.4%,79.3*,-15.5%
Cc1cc(C)cc(OCC(=O)Nc2ccc3c(c2)OCCO3)c1,18.9,-3.1%,6.8%,1.8%,36.6,-11.1%
COc1cc2c(C(=O)N3CCN(c4cccc(Cl)c4)CC3)cn(CC(C)C)c(=O)c2cc1OC,-6.1,6.3%,-2.8%,0.0%,-13.6,-16.0%
COc1ccc(C2Nc3ccccc3NC3=C2C(=O)CC(C)(C)C3)cc1O (configuration not stated),24.3*,0.6%,-10.9%,u,70.4*,-10.1%
CCN(CCn1cccn1)C(=O)CCc1nnc(-c2ccccc2)o1,36.6*,-5.6%,3.1%,-4.0%,57.2*,-4.3%
CC(Nc1ccc(Br)cc1)C(=O)N/N=C/c1ccccc1OCc1ccccc1 (configuration not stated),-5.2,-0.9%,-9.0%,0.3%,-6.4,-1.3%
O=C(COc1cccc2ccccc12)N/N=C/C=C/c1ccccc1,-2.5,0.1%,8.3%,-2.5%,-12.6,-2.5%
CN(Cc1nccn1C)C(=O)CCc1nnc(CCC2CCCCC2)o1,7.8,-9.6%,-1.3%,-1.6%,43.9,-8.9%
COc1ccc(/C(N)=N/OC(=O)CCCc2ccccc2)cc1OC,26.7*,2.6%,-0.1%,-12.0%,21.5,x
Cc1ccccc1CNC(=O)c1ccc2nc(C(C)C)oc2c1,x,x,x,-1.8%,x,x
CN1CC(C(=O)c2ccccc2)C(c2ccccc2)C1 (configuration not stated),-0.9,2.2%,3.2%,-3.5%,26.0,-0.1%
O=C(/C=C\C=C/c1ccc2c(c1)OCO2)N1CCCCC1,x,x,1.1%[21.7 µM],x,x,x
CCc1ccc2occ(CC(=O)Nc3c(C(=O)c4ccc(F)cc4)oc4ccccc34)c2c1,x,x,x,-3.8%,x,x
Cc1cc2nc(-c3ccccc3O)[nH]c2cc1C,x,x,x,-10.3%,x,-14.6%
COc1ccc(CNC(=O)C/C(C)=N/NC(=O)c2ccc(OC)cc2OC)cc1,14.5,5.5%,5.3%,5.4%,47.1*,-6.2%
CCOC(=O)/C(N=Nc1ccc(C(=O)O)cc1[N+](=O)[O-])=C(\C)O,-1.0,-18.5%,0.0%,0.6%,3.5,2.6%
CCn1c(SC)nnc1-c1sc2cc(Cl)ccc2c1Cl,13.5*,5.7%,-14.5%,-10.0%,70.8*,-5.7%
C=CCn1c(-c2csc3c2CCC(C)C3)n[nH]c1=S (configuration not stated),3.4,u,5.9%,u,-54.6,2.1%
SMILES,Cycloheximide cs,LmPK inhibitor,FBPA Giardia inh,Tb PYK inh,Shiga inhibitor,RE007 growth inh
Cc1ccc2nc(C(O)C(O)c3nc4ccc(C)cc4[nH]3)[nH]c2c1 (configuration not stated),45.7*,7.2%,u,-0.8%,122.0*,-0.9%
Cc1ccc(-n2[nH]c(C)c(C=Nc3ccc4[nH]c(=O)[nH]c4c3)c2=O)cc1,-2.7,-2.6%,-10.3%,-7.2%,-11.8,-12.0%
O=C(CNC(=O)c1ccccc1Cl)OCC(=O)N1CCc2ccccc21,41.5*,-2.2%,-2.7%,4.4%,127.0*,27.7%
OC(COc1ccc2c(c1)CCC2)Cn1cnc2ccccc21 (configuration not stated),22.7,-4.6%,-8.2%,6.8%,74.2*,-24.2%
O=C(Nc1cccc(F)c1)c1ccc2ncsc2c1,48.8*,0.6%,9.5%,-3.2%,105.4*,-4.9%
COc1ccc(C(=O)NC(=S)Nc2ccc(N3CCCC3)cc2)cc1,16.4*,2.1%,3.4%,0.2%,6.6,-20.3%
